# Screening results from PubChem.
# MITF TRPM1 inh = MITF TRPM1 promoter inhibition in SK-MEL-5 cells; SK-MEL-5 TRPM1 promoter luciferase, 24 h; inhibition, % at 12.5 µM; 0.83% of 330,000 active;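 active means mean inhibition across replicates of 60% or more, whatever share of single replicates reaches that level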
# CF NFkB block = cystic fibrosis NF-kB activation inhibition; KKLEB NF-kB-GFP reporter, PAF-induced, GFP fluorescence overnight; inhibition, % at 5 µM; 0.86% of 360,000 active; AID 588850;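 active means at least 50% inhibition at 5 µM, scaled per plate between neutral and stimulator controls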;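 further: PAF is a Pseudomonas aeruginosa culture filtrate used as stimulus; plate controls were PAF-stimulated DMSO wells for no effect and unstimulated DMSO wells for full effect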
# HIF-2a block = blocks HIF-2a reporter activity; 0.72% of 360,000 active; inhibition, % at 18.8 µM; 786-0 RCC cells HIF-2a reporter, luciferase luminescence, overnight; AID 624352;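 active means inhibition of the luminescence signal of 40% or more relative to plate controls, in a single-dose primary screen at 18.75 µM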
# Peg3 prom inh = inhibitors of Peg3 promoter; inhibition, % at 20 µM; HeLa PEG-Prom luciferase reporter, luminescence, overnight; 1.7% of 360,000 active;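 active means inhibition of at least 50% at 20 µM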
# B2AR ag = activates human beta-2 adrenergic receptor causing internalization; P07550; Am2.2-beta2AR cells, FAP receptor internalization, flow cytometry; response, % (no concentration beside the values); 0.43% of 340,000 active;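 active means response above a set limit, near 3 SD of response in nonfluorescent compounds, cut at about 42% in these data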
# Target sequence (P07550 whole entry, looked up): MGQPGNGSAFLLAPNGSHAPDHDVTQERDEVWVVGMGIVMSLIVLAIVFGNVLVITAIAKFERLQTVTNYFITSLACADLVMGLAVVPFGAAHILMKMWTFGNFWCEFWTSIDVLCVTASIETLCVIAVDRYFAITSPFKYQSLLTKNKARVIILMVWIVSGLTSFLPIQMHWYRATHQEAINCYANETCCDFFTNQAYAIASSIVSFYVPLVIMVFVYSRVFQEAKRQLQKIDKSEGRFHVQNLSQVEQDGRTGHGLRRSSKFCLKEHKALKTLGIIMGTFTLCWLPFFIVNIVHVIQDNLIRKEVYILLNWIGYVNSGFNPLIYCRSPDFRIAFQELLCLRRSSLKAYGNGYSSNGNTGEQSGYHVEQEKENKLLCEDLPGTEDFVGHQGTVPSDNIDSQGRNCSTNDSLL
# KKLEB tox = reduces viability of KKLEB cystic fibrosis airway cells; activity change (cytotoxicity), % at 5 µM; 0.36% of 360,000 active; KKLEB CF airway cells viability, ATPlite luminescence, overnight; active compounds read low; cells stimulated with P. aeruginosa culture filtrate;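 active means corrected activity change at or below -50% at 5 µM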
# An asterisk follows results filed as active; . = no result shown; ! = not confirmed by another sample. This is a sample that favours compounds with a hit; in the whole collection about 2.8% have one here.
SMILES,MITF TRPM1 inh,CF NFkB block,HIF-2a block,Peg3 prom inh,B2AR ag,KKLEB tox
CC(C)(C)OC(=O)NCCCCCNC(=O)c1nc[nH]c1C(=O)NCc1ccc(CNC(=O)OC(C)(C)C)cc1,36,15,14,80*,22,-1
CCCCCc1cc(=O)oc2c(C(CCN3CCCC3)c3cc(OC)c(OC)c(OC)c3)c(OC)cc(OC)c12 (stereo unspecified),95*,16,3,102*,20,-17
CCc1ccc(/C=C/C(=O)c2ccc(N3CCOCC3)cc2)cc1,-10,17,-106,-86,0,-4
O=c1cc(CSc2ccc(Cl)cc2)nc(-c2ccccn2)[nH]1,67*,4,-8,91*,9,10
Cc1cnc(C=NNC(N)=S)c2cccc(N)c12,66*,4,-12,32,-3,-5
CCN(Cc1ccccc1)c1ccc(/C=C(\C#N)c2ccccn2)cc1,-112,-5,-267,-319,9,9
Cc1cccc(C(=O)NNC(=O)c2c(O)c3ccccc3n(C)c2=O)c1,2,-6,-10,5,-3,8
CCOC(=O)C(=Cc1ccc(-n2ccnc2)cc1)C(=O)OCC,.,71*,93*,107*,-2,-9
CN(C)c1ncnc2c1ncn2[C@H]1CN(Cc2cccs2)C[C@@H](CO)O1,.,32,16,9,.,2
CCOC(=O)C(=Cc1ccc(Br)cc1)C(=O)OCC,4,52*,24,23,0,-31
CN(C)c1ccc(-c2noc(C3CCN(S(=O)(=O)c4ccc(C(=O)O)cc4)CC3)n2)cc1,0,17,-30,-17,2,-5
CC1Cc2ccccc2N1S(=O)(=O)c1cccc(C(=O)N2CCCCC2)c1 (stereo unspecified),16,-4,8,5,-1,-10
O=C(Nc1cccc(Cl)c1)Nc1cccc(C(=O)O)c1,30,2,-17,-28,-2,-13
CN(Cc1ccccc1)CC(O)COc1ccc(CNCc2ccc(Cl)s2)cc1 (stereo unspecified),24,8,24,54*,13,-13
CN(C)CCCN(C(=O)CCc1ccccc1)c1nc2ccc(Cl)cc2s1,6,34,-20,108*,18,-40
O=C(C[C@@H]1CC[C@H](NC(=O)Cc2ccccn2)[C@@H](CO)O1)NCCc1ccccc1,.,.,0,.,.,.
O=C(Nc1ccccc1)c1cc(C2CCCN(C(=O)OCc3ccccc3)C2)on1 (stereo unspecified),.,-13,-280,-192,.,-1
Cc1cccc(NC(=O)c2cc3c(=O)n4ccccc4nc3n(CC(C)C)c2=N)c1,22,-1,-3,54*,-5,-30
CN1CCN(C(=O)C(=O)c2cn(CC(=O)N3CCCCCC3)c3ccccc23)CC1,.,0,11,2,.,8
O=C(/C=C/NNC(=O)c1ccccc1)c1ccc([N+](=O)[O-])cc1,64*,-20,-11,47,6,-3
Cc1nc2ccc(C(=O)N3CCN(C(=O)c4ccco4)CC3)cn2c1N(C)C(=O)CCc1ccccc1,.,2,7,1,.,9
CSc1ccc(NC(=O)NCCCN2CCC(Cc3ccccc3)CC2)cc1,0,0,7,66*,18,-6
CCCCCCn1c(=O)n2n(c1=O)[C@@H]1CN(S(=O)(=O)c3ccc(C)cc3)C[C@]1(O)[C@@H](OC(=O)NCc1ccco1)C2,.,2,22,17,.,10
COc1ccc2ccc(O)c(CN3CCN(S(=O)(=O)c4cc([N+](=O)[O-])ccc4C)CC3)c2c1,3,26,10,4,-3,-8
O=C1c2ccccc2C(=O)C1c1ccnc2ccccc12,36,-134,24,83*,6,-70*
SMILES,MITF TRPM1 inh,CF NFkB block,HIF-2a block,Peg3 prom inh,B2AR ag,KKLEB tox
CCOC(=O)[C@]12CCCC=C1N(Cc1ccccc1)C(=O)[C@H](CC(=O)NCc1ccccc1)C2,.,.,-4,.,.,.
CN(Cc1ccccc1)C1=CC(=[N+]2CCCC2)CC(C)(C)C1,77*,-6,7,24,1,0
COc1ccccc1N1CCN(C(=O)c2cccc(S(=O)(=O)N3c4ccccc4CC3C)c2)CC1 (stereo unspecified),7,38,11,78*,20,-7
COc1cccc(/C=C2\SC(=S)N(CCCC(=O)N3CCCCC3)C2=O)c1,21,16,67*,53*,17,-15
CCOc1ccc(-c2[nH]ncc2-c2ccc(Cl)cc2)c(O)c1,5,10,5,55*,-3,-9
CCCCCc1cc(=O)oc2c(C(CCN3CCCCC3)c3ccc(OC)cc3)c(OC)cc(OC)c12 (stereo unspecified),92*,53*,-1,102*,17,-56*
O=C(N/N=C/c1cc([N+](=O)[O-])ccc1O)c1cccc2cc[nH]c12,74*,18,-12,40,5,-14
CCCCNC(=S)N(C)/N=C/c1c(F)c(F)c(F)c(F)c1F,6,-16,19,71*,2,-1
O=C(Nc1nnc([C@@H]2C[C@H](O)[C@@H](CO)O2)s1)NC1CCCCC1,.,-6,1,1,.,1
Cc1cc(Br)ccc1NC(=O)CN(C)C(=O)c1ccccc1OCc1c(C)noc1C,.,-2,16,10,.,-4
COc1ccc(-c2cc(C(=O)N3CCN(c4ccccn4)CC3)c3ccccc3n2)cc1,-31,16,-195,-47,15,-61*
CCN1CCN(Cc2ccc(NC(=O)c3cc(NC(=O)c4cnnc5ccccc45)cc(OC)c3)cc2C(F)(F)F)CC1,.,34,-3,100*!,4,-12
O=C1c2ccccc2C(=O)c2[nH]c(=O)[nH]c21,101*,96*,7,82*,2,-42
CCN1CCN(Cc2ccc(NC(=O)c3ccc(C)c(NC(=O)c4cncc(-c5cccs5)c4)c3)cc2C(F)(F)F)CC1,97*,80*,48*,99*,13,-85*
CSc1ccccc1NC(=O)CN(C)C(=O)CNC(=O)c1ccc(Oc2ccccc2)cc1,.,-8,-65,-65,.,-6
CC(C)C(Cl)=NOC(=O)Nc1ccc(F)cc1,8,32,18,55*,-6,6
c1ccc(C2(CN3CCNC[C@H]3Cc3cccc4ccccc34)CC2)cc1,.,1,10,79*,33,-2
O=C(O)c1ccccc1-c1ccccc1C(=O)Nc1ccc2c(c1)C(O)c1ccccc1-2 (stereo unspecified),.,-27,21,5,.,-1
COc1ccc2c(c1)c1nc3ccccc3nc1n2CC(=O)OC(C)C,13,23,-2,55*,-22,-56*
COc1cc(-c2cc(C(=O)N3CCN(c4ccccn4)CC3)c3ccccc3n2)cc(OC)c1OC,16,-18,-11,38,9,-12
OC1(c2cccc(C(F)(F)F)c2)CCN(c2ncnc3c2[nH]c2ccc(F)cc23)CC1,34,-9,1,105*,0,-15
O=C(N=Nc1c(O)[nH]c2ccc(Br)cc12)c1cc(-c2cccs2)nc2ccccc12,47,-1,-15,60*,27,-4
